Screening results from PubChem.
A selection: hits, their analogues and other compounds. The true share with any hit is near 10%.
Six1-Eya2 inh = inhibitors of human Six1/Eya2 interaction | activity change, % (no concentration beside the values) | AlphaScreen GST-Six1/His-Eya2 binding, biochemical; stronger effect = lower value | Q15475+O00167 | 0.56% of 360,000 active; in the data active = activity change below about -65%; inconclusive = mostly about -30% to -63%; note: % is set by controls: 0 for no effect and ±100 for the full control effect
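Compounds are tested against tagged Six1 and Eya2 proteins bridged by glutathione donor and nickel acceptor beads; after a one-hour incubation at 37 °C without light, AlphaScreen emission is recorded.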
G9a block = inhibitors of human histone lysine methyltransferase G9a | G9a H3K9 monomethylation, AlphaScreen, 2 h | Potency, µM (series often up to 102 µM), for inactives: at the top dose activity, negative = inhibition, hits mostly inhibitors | 8.8% of 350,000 active | Q96KQ7 | AID 504332; note: potency is the fitted concentration of half-maximal effect; % is set by controls: 0 for no effect and ±100 for the full control effect; nearly all actives have a fitted effect of over 75% in size
Target sequence (Q96KQ7 913-1193 limits assumed): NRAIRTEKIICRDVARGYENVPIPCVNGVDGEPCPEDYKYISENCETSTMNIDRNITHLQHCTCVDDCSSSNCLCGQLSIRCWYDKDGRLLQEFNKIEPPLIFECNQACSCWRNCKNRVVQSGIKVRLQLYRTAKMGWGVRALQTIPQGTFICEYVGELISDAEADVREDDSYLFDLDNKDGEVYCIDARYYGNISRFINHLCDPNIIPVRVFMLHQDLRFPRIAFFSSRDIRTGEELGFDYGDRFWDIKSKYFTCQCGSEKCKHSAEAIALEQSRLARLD
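Step 1: enzyme (final 20 nM) with compound, 15 min RT. Step 2: substrate peptide 500 nM and SAM 20 uM, 2 h RT. Step 3: anti-H3K9me1 antibody and AlphaScreen beads, 10 min, then plate read.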
CtBP-E1A inh = CtBP/E1A binding inhibition. AlphaScreen GST-E1A/His-CtBP binding, 1536-well; stronger effect = lower value. activity change, % (concentration not given with the values). 0.49% of 340,000 active; in the data active = activity change below about -65%; inconclusive = mostly about -30% to -63%; note: % is set by controls: 0 for no effect and ±100 for the full control effect
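Steps: dispense buffer (Tris pH 8.0, NaCl 300 mM, TCEP 1 mM, BSA, Tween 20); add 5X protein mix (GST-E1A, His-CtBP, 125 nM each); pin 23 nL compound; 2 h at 37 °C, dark; add 5X beads (50 ug/mL); 1 h; read.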
BAZ2B inh = blocks human BAZ2B | Q9UIF8 | AlphaScreen BAZ2B-H3K14Ac peptide displacement | Potency, µM (highest dose often 114 µM), for the others: at the highest dose activity change, negative = inhibition, actives largely listed as inhibitors | 4.4% of 360,000 active; note: potency is the fitted concentration of half-maximal effect; % is set by controls: 0 for no effect and ±100 for the full control effect; nearly all actives have a fitted effect of over 60% in size
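Protein-peptide AlphaScreen: BAZ2B 50 nM, b-H3K14Ac 50 nM, 1x PBS pH 7.4 + 0.01% Tween-20. Preincubation 30 min RT; cpd 30 min RT (top 110 uM); beads 20 min RT, light-protected.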
JMJD2A Tudor inh = inhibitors of human JMJD2A Tudor domain. O75164. AlphaScreen JMJD2A-Tudor / H3K4me3 peptide binding. Potency, µM (doses to about 114 µM), without a hit: at the top dose activity change, negative = inhibition, actives largely listed as inhibitors. 4.4% of 390,000 active; note: potency is the fitted concentration of half-maximal effect; % is set by controls: 0 for no effect and ±100 for the full control effect; nearly all actives have a fitted effect of over 50% in size
HP1b binding inh = blocks HP1-beta chromodomain binding to methylated histone tails; P83916; Potency, µM (top dose mostly 114 µM), for inactives: at the highest dose activity change, negative = inhibition, most hits filed as inhibitors; 0.56% of 390,000 active; AlphaScreen HP1-beta / biotin-H3K9me3 peptide binding; AID 540317; note: potency is the fitted concentration of half-maximal effect; nearly all actives have a fitted effect of over 70% in size
Target sequence (P83916 whole entry, looked up): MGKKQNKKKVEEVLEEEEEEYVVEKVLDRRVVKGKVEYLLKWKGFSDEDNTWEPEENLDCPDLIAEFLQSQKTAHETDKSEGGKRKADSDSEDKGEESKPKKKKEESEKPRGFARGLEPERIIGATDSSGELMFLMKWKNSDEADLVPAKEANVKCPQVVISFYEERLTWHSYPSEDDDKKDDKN
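AlphaScreen: HP1-beta (50 nM) preformed 30 min with biotin-H3(1-18)K9me3 peptide (50 nM) in PBS pH 7.4, 0.01% Tween-20. Compound added for 30 min at RT, then streptavidin donor/nickel chelate acceptor beads (10 ug/mL) for 30 min.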
An asterisk follows results filed as active; ? = inconclusive; . = no result shown; ! = a repeat was not active; [ ] = another dose, or the depositor's remark. Unless noted, calls come from the whole dose curve; as a rule, active = well fitted inhibition curve with a large enough effect; inconclusive = small, poorly fitted or top-dose-only effect; inactive = no such curve, though single readings can be large or run the other way.

SMILES	Six1-Eya2 inh	G9a block	CtBP-E1A inh	BAZ2B inh	JMJD2A Tudor inh	HP1b binding inh
S=C(Nc1ccc(Cl)c(Cl)c1)N1CCOCC1	-1	-10%[59 µM]	6	8%	-11%	28%
COc1ccc2c(Sc3ccccc3)c(C(=O)NCc3ccc(OC(C)C)cc3)[nH]c2c1	.	-39%[59 µM]	.	9%	-16%	59%
COc1ccc2nc(NC(=O)CSc3nc(C)cc(C)n3)sc2c1	-26	?	-18	0%	-27%	30%
CCN(CC)S(=O)(=O)c1ccc(C(=O)Nc2nnc(C(C)C)s2)cc1	5	35µM*	-17	-5%	-29%	25%
O=S(=O)(c1ccccc1)N1CCC2(CC1)CN(c1ncccn1)C2	.	5%[12.7 µM]	.	.	.	.
CC(=O)N1CCc2cc(S(=O)(=O)NC(Cc3ccccc3)C(=O)NCc3ccccc3Cl)ccc21 (stereo not drawn)	.	?	.	.	3%	57%
Cc1cc(C(=O)NCc2ccccc2C)c2c(C)nn(-c3cccc(F)c3)c2n1	.	-2%[59 µM]	.	15%[57.1 µM]	7%	42%
O=C1/C(=C\c2ccc(Br)o2)Cc2ccccc21	11	?	0	?	?	-5%
O=C(NCCN1CCCCC1)c1ccc(Cn2c(SCc3ccccc3)nc3cccnc32)cc1	.	9%[59 µM]	.	17%	-16%	67%
O=S(=O)(NCCNC/C=C/c1ccc(Br)cc1)c1cccc2cnccc12	.	50µM*!	.	.	.	.
COc1cccc(Cn2c(=O)n(-c3ccccc3C)c(=O)c3c2c2cc(C)ccc2n3C)c1	.	?	.	-20%	10%	45%
O=C(CSc1nc2ccccc2c(=O)n1CCC(=O)N1CCN(c2ccccc2)CC1)NCC1CCCO1 (stereo not drawn)	0	-13%[59 µM]	-10	-24%	56µM*	-3%
COc1ccc(-n2c(Cc3cccn3C)nnc2SCC(=O)NC2CCCC2)cc1	1	?	-21	-38%	?	15%
Cc1ccc(C)c(SCC(=O)N(C)CC(=O)Nc2ccc(N3CCOCC3)cc2)c1	-7	45µM*	1	-35%	-17%	8%
CC(C)C[C@@H](CNCC(=O)[C@H](Cc1c[nH]c2ccccc12)NC(=O)c1[nH]cnc1C(=O)N[C@@H](C)CN)NC(=O)c1nc[nH]c1C(=O)N[C@@H](CC(=O)O)C(=O)O	?	.	?	.	20µM*	22%
Cc1ccc2onc(CNC(=O)NCc3ccccc3)c2c1	.	7%[59 µM]	.	-16%	-14%	-4%
C(=N\Nc1nc(N2CCOCC2)nc(N2CCOCC2)n1)/c1ccco1	.	-2%	.	?	.	.
CCCN1CNc2c(c(=O)[nH]c(=S)n2CCc2cc(C)cc(C)c2)C1	.	.	.	.	-18%	32%
COc1ccc(OC)c(NC(=O)[C@H](CSCc2ccccc2)N2Cc3ccccc3C2=O)c1	.	-5%[59 µM]	.	-34%	-29%	28%
CN1CCN(NS(=O)(=O)c2cccs2)CC1	0	1.4µM*	5	6%	-6%	36%
COc1ccc(CCn2c(=O)[nH]c3cc(C(=O)N4CCN(c5ccccc5)CC4)ccc3c2=O)cc1OC	-2	9%	9	-6%	-7%	14%
Cc1c(N=c2scc(-c3ccccc3)n2CCO)c(=O)n(-c2ccccc2)n1C	4	?	.	-12%	-22%	27%
CCCS(=O)(=O)c1nc(S(=O)(=O)c2ccc(C)cc2)c(N2CCc3ccccc3C2)s1	-6	35µM*	-15	24%	-10%	28%
Nc1ccc([N+](=O)[O-])cc1C(=O)NNC(=O)c1ccco1	2	0%	8	-2%	-8%	42%
Cc1ccc(OCC(=O)Nc2cc(S(=O)(=O)N3CCCCC3)ccc2N2CCN(C)CC2)c(C)c1	?	45µM*	-19	?	?	-28%
SMILES	Six1-Eya2 inh	G9a block	CtBP-E1A inh	BAZ2B inh	JMJD2A Tudor inh	HP1b binding inh
CCOc1ccc(-c2nc(CSCC(=O)N3CCN(c4cccc(OC)c4)CC3)c(C)o2)cc1	-16	?	-13	?	56µM*	?
CCCSc1ncc(Cl)c(C(=O)N2CCN(c3ccc(OC)cc3)CC2)n1	.	10µM*	.	35µM*	?	-11%
COCC(=O)N/N=C\c1ccccc1OC/C=C/c1ccccc1	1	25%	3	-16%	-18%	23%
CN(C)c1ccc(/C=N/NC(=O)c2ccccc2)cc1	5	-41%	1	-30%	-17%	28%
CCOc1cnc(-c2c(-c3c(Cl)cccc3Cl)noc2C)o1	-4	45µM*	-16	45µM*	57%	45µM*
Cc1ccc(N2CC(C(=O)NCc3nnnn3-c3ccc(C)c(C)c3)CC2=O)cc1C (stereo not drawn)	.	4%[59 µM]	.	4%	-10%	22%[57 µM]
CN1CCN(Cc2nc3c([nH]2)c(=O)[nH]c(=O)n3C)CC1	4	?	5	-4%	10µM*	-2%
S=C(NCCc1ccccc1)NCc1cccc(Cl)c1	6	8.9µM*	4	?	3%	37%
Nc1sc2c(c1C(=O)NC1CCS(=O)(=O)C1)CCC2 (stereo not drawn)	-10	7.1µM*	-3	-36%	7%[11.4 µM]	7%
CC(C)Sc1oc(-c2ccco2)nc1S(=O)(=O)c1ccc(F)cc1	-3	10µM*	6	-20%	?	21%
Cc1c(/C=N/NC(=O)c2ccc(Br)o2)cnn1C	6	32%	-1	-13%	-8%	13%
CCSc1ccc2nnc(-c3cccs3)n2n1	?	?	?	-27%	-16%	20%
CCc1ccc(S(=O)(=O)N2CCCC(N3CCN(c4ccc(OC)cc4)CC3)C2)cc1 (stereo not drawn)	?	40µM*	6	14µM*	40µM*	?
CCc1ccc(-n2c(N3CCN(c4ccc(F)cc4)CC3)nc3ccccc3c2=O)cc1	.	?	.	.	-29%	-2%
C=CCn1c(SCc2ccc(C#N)cc2)nnc1-c1ccccc1	2	1.4µM*	3	-1%	-7%	39%
CCOC(=O)c1cc(OC(=O)c2ccc(C)cc2)n(-c2ccccc2)n1	.	53%[59 µM]	.	13%	-12%	89%
Cc1ccc(CSc2nnc(SCC(=O)N/N=C/C=C/c3ccco3)s2)cc1	-3	?	4	50µM*	-13%	5%
S=C(NCc1ccccc1)NCc1ccc(CNC(=S)NCc2ccccc2)cc1	-17	2%[59 µM]	-24	-6%	-27%	-2%
C/C(CCCO)=N/Nc1ccc([N+](=O)[O-])cc1[N+](=O)[O-]	-8	-2%	-2	?	-25%	3%
CCOc1cc(/C=N/n2c(C)nnc2C)ccc1O	2	-2%	.	-1%	-5%	37%
CCN(c1ccc(NC(=O)CCNC(=O)c2ccco2)cc1)C(C)C	3	5µM*	.	-30%	-34%	-8%
CCCCN(CCCC)CCNC(=O)c1cn(C)c2ccc(S(=O)(=O)N3CCOCC3)cc2c1=O	.	0%[59 µM]	.	.	-5%	26%
